# Tests used:
# Assay in all cases: DAPPL (digital affinity profiling via proximity ligation, sequencing); 10 mM Tris-HCl pH 7.5, 50 mM NaCl, 1 mM DTT, 4% glycerol, room temperature, 30 min; GST-TFs on glutathione beads, 16-mer random dsDNA library, 0.1% formaldehyde crosslink after washing; high values mean tight binding
# FEV = biological target: T1, FEV (Homo sapiens, UniProt Q99581 1-238); details: protein: recombinant; tags: N-terminal GST; dsDNA, one strand shown
# T1 sequence: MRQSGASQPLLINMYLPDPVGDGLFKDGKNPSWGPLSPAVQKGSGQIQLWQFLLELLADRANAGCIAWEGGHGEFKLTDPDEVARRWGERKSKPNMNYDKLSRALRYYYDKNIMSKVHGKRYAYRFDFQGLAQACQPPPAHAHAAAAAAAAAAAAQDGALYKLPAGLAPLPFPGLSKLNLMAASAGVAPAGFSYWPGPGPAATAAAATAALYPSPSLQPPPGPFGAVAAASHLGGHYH
# Outline: (§1)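 Yeast served to express human transcription factors as GST fusions, which were then captured on glutathione beads and labelled with DNA barcodes. Pooled with a tag-only sample, they were incubated with 200 nmole of a 16-mer random double-stranded DNA library for 30 min at room temperature in Tris/NaCl/DTT/glycerol buffer, washed, crosslinked with 0.1% formaldehyde, ligated by proximity, amplified by PCR and sequenced. Dividing each hexamer's read frequency for a factor by its frequency for the tag-only sample gives the binding signal.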
# ETV5 = ETV5 (Homo sapiens, UniProt P41161 1-510); details: protein: recombinant; tags: N-terminal GST; dsDNA, one strand shown
# ETV5, sequence (P41161 whole entry): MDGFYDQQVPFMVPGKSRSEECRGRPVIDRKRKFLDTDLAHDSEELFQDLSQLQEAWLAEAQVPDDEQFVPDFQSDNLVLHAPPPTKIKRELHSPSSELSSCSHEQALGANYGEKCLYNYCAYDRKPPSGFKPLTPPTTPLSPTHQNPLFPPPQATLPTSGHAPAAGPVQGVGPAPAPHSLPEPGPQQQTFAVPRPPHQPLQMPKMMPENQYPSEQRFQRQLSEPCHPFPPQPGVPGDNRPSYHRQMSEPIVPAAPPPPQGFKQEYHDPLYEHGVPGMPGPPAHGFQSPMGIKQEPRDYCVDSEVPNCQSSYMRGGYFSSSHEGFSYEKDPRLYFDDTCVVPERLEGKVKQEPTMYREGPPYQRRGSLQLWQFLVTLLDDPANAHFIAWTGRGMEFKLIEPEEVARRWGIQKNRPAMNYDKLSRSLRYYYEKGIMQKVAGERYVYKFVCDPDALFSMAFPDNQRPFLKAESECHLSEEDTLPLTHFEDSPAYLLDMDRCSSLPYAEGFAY
# Outline: as §1
# HSF1 = HSF1 (Homo sapiens, UniProt Q00613 1-529); details: protein: recombinant; tags: N-terminal GST; chain copies: 3; dsDNA, one strand shown
# HSF1, sequence (Q00613 whole entry): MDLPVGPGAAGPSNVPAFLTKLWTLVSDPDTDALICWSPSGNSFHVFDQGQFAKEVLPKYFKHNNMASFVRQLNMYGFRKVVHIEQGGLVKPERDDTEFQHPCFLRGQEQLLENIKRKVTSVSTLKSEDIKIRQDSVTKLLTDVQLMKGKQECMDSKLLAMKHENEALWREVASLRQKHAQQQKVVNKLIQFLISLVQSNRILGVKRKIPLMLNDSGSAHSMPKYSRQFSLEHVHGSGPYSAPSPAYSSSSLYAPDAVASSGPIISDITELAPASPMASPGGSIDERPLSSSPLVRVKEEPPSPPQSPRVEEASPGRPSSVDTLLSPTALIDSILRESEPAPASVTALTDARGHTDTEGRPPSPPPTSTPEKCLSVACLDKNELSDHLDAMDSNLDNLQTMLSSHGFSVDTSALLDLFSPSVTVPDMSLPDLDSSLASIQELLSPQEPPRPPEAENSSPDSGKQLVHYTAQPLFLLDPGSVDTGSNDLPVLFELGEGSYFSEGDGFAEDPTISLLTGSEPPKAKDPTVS
# Outline: as §1
# SPIC = biological target: T2, SPIC (Homo sapiens, UniProt Q8N5J4 1-248); details: protein: recombinant; tags: N-terminal GST; dsDNA, one strand shown
# T2 sequence: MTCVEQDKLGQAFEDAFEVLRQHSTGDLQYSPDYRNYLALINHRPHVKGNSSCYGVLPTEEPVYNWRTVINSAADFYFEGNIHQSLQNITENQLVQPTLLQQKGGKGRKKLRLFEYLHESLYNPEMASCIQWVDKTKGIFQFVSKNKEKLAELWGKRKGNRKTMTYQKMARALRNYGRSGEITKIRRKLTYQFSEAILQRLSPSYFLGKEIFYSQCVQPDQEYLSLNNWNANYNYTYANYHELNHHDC
# Outline: as §1
# ELF4 = ELF4 (Homo sapiens, UniProt Q99607 1-663); details: protein: recombinant; tags: N-terminal GST; dsDNA, one strand shown
# ELF4, sequence (Q99607 whole entry): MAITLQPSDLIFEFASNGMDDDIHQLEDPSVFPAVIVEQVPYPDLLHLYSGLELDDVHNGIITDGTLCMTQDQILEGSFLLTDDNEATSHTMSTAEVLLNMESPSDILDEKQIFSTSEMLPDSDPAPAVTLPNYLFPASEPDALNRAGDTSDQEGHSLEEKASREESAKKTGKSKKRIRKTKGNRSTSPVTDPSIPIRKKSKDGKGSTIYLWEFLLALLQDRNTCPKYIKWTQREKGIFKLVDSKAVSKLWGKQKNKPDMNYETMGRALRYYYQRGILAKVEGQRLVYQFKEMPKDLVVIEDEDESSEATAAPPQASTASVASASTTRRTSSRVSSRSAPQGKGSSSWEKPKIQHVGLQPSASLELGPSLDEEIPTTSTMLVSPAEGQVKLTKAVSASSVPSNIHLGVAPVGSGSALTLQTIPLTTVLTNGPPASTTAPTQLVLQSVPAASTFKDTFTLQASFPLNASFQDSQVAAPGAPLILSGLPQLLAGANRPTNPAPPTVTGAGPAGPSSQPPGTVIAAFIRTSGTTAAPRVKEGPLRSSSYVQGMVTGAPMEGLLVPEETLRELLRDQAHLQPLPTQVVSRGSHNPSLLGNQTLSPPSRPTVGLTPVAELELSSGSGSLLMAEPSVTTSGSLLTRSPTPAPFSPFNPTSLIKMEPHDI
# Outline: as §1
# ELK4 = biological target: T3, ELK4 (Homo sapiens, UniProt P28324-2 1-405); details: protein: recombinant; tags: N-terminal GST; dsDNA, one strand shown
# T3 sequence: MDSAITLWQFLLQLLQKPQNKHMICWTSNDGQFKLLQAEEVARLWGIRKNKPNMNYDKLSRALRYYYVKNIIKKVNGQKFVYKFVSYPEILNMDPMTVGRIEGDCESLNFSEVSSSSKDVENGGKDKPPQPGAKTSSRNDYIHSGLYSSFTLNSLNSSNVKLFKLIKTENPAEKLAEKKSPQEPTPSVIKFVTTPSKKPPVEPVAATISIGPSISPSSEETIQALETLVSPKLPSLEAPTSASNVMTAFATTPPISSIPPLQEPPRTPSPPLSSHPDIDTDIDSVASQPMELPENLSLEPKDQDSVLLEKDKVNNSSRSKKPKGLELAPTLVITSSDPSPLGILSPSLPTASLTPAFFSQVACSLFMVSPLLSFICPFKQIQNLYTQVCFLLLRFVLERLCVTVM
# Outline: as §1
# ETV2 = biological target: T4, ETV2 (Homo sapiens, UniProt O00321 1-342); details: protein: recombinant; tags: N-terminal GST; dsDNA, one strand shown
# T4 sequence: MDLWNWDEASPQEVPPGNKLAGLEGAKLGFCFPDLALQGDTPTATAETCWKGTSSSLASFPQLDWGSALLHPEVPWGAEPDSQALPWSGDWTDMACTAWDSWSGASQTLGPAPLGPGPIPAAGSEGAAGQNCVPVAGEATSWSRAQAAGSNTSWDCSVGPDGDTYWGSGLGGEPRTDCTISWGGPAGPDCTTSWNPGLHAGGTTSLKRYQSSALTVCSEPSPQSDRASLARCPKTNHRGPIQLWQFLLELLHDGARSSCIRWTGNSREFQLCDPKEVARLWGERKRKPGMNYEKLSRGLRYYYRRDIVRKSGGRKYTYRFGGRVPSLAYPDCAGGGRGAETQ
# Outline: as §1
# ELF3 = biological target: T5, ELF3 (Homo sapiens, UniProt P78545 1-371); details: protein: recombinant; tags: N-terminal GST; dsDNA, one strand shown
# T5 sequence: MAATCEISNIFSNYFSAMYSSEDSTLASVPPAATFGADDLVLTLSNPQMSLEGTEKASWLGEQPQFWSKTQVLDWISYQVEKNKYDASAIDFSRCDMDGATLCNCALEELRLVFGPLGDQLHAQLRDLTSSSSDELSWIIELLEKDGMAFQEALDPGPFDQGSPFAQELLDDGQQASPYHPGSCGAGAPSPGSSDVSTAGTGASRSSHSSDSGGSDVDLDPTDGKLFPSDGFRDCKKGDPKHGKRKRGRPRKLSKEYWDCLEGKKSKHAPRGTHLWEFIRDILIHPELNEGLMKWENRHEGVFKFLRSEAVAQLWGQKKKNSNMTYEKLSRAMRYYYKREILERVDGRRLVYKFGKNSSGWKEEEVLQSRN
# Outline: as §1
# CRX = CRX (Homo sapiens, UniProt O43186 1-299); details: protein: recombinant; tags: N-terminal GST; dsDNA, one strand shown
# CRX, sequence (O43186 whole entry): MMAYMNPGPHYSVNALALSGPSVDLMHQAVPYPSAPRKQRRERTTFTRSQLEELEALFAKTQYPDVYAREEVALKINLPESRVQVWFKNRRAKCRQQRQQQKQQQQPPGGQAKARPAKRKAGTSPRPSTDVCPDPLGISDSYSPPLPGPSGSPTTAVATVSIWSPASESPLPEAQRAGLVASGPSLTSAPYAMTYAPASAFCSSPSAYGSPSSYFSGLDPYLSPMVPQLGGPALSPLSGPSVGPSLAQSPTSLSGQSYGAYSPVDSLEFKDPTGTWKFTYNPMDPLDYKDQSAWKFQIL
# Outline: as §1
# ETV1 = ETV1 (Homo sapiens, UniProt P50549 1-477); details: protein: recombinant; tags: N-terminal GST; dsDNA, one strand shown
# ETV1, sequence (P50549 whole entry): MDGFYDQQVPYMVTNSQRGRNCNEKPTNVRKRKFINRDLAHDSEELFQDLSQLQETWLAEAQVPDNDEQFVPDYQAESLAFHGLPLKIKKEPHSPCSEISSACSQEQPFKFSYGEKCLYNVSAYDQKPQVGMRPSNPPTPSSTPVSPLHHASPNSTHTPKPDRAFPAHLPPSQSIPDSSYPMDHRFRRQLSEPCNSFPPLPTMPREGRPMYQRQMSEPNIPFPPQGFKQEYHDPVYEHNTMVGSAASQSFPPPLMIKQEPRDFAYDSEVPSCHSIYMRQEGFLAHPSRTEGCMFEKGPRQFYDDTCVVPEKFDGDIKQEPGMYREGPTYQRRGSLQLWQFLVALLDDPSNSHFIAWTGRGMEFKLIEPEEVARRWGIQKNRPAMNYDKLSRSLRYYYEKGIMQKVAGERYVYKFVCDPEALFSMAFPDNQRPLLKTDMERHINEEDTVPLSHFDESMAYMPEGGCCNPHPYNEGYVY
# Outline: as §1
# ERF = biological target: T6, ERF (Homo sapiens, UniProt P50548 1-548); details: protein: recombinant; tags: N-terminal GST; dsDNA, one strand shown
# T6 sequence: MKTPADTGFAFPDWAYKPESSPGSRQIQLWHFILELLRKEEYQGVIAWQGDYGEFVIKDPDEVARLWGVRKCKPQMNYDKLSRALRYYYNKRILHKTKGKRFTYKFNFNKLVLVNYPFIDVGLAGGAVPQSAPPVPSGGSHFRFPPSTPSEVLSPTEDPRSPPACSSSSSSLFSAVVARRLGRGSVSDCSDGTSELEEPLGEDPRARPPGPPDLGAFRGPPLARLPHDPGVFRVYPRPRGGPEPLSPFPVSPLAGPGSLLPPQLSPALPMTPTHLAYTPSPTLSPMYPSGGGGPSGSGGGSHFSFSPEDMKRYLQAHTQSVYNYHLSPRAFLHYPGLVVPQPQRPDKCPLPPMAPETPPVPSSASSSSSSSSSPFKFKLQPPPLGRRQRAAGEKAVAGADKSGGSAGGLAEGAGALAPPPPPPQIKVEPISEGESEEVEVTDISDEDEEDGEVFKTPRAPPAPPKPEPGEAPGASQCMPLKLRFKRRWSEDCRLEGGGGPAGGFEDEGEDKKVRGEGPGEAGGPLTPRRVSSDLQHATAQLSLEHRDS
# Outline: as §1
# ETV3L = biological target: T7, ETV3L (Homo sapiens, UniProt Q6ZN32 1-361); details: protein: recombinant; tags: N-terminal GST; dsDNA, one strand shown
# T7 sequence: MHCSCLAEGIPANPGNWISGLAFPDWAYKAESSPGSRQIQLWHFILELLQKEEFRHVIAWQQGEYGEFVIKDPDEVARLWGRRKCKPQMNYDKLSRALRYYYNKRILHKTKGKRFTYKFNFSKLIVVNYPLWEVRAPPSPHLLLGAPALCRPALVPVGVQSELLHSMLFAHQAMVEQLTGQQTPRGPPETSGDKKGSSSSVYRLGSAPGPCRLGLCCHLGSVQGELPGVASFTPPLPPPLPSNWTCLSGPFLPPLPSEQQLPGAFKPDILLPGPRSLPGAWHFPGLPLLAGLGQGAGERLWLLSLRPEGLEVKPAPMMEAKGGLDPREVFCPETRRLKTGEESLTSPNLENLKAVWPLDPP
# Outline: as §1
# ETS2 = biological target: T8, ETS2 (Homo sapiens, UniProt P15036 1-469); details: protein: recombinant; tags: N-terminal GST; dsDNA, one strand shown
# T8 sequence: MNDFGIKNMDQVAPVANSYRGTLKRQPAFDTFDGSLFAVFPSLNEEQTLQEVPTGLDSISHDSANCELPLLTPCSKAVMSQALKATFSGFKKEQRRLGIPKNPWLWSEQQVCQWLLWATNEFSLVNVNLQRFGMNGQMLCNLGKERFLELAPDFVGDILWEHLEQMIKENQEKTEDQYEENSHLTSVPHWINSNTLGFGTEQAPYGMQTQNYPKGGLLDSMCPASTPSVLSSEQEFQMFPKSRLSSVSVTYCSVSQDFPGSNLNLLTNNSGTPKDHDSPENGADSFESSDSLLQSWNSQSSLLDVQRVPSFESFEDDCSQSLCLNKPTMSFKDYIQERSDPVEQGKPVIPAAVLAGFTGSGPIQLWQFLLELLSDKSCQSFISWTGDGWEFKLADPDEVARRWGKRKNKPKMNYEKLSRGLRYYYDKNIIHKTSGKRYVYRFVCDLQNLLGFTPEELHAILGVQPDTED
# Outline: as §1
# SPDEF = biological target: T9, SPDEF (Homo sapiens, UniProt O95238 1-335); details: protein: recombinant; tags: N-terminal GST; dsDNA, one strand shown
# T9 sequence: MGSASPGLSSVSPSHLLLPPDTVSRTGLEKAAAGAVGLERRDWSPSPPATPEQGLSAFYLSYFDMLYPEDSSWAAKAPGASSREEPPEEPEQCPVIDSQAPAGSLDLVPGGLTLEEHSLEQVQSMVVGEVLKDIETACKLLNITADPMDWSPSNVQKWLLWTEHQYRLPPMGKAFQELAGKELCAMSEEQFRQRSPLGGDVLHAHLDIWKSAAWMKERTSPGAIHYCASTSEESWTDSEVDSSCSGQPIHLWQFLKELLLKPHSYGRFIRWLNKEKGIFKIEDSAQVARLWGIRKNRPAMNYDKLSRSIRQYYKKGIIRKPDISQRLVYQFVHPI
# Outline: as §1
# ETV7 = biological target: T10, ETV7 (Homo sapiens, UniProt Q9Y603 1-341); details: protein: recombinant; tags: N-terminal GST; dsDNA, one strand shown
# T10 sequence: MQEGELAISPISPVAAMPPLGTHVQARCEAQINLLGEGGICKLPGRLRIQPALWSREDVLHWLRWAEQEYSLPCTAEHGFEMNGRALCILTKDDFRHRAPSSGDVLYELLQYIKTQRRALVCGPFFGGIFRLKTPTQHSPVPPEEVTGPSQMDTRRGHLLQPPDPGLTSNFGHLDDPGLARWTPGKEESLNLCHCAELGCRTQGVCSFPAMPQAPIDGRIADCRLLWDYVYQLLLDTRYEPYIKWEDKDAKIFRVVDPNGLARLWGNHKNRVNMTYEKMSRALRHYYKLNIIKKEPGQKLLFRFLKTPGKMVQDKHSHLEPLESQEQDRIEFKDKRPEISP
# Outline: as §1
# ELF5 = biological target: T11, ELF5 (Homo sapiens, UniProt Q9UKW6-2 1-255); details: protein: recombinant; tags: N-terminal GST; dsDNA, one strand shown
# T11 sequence: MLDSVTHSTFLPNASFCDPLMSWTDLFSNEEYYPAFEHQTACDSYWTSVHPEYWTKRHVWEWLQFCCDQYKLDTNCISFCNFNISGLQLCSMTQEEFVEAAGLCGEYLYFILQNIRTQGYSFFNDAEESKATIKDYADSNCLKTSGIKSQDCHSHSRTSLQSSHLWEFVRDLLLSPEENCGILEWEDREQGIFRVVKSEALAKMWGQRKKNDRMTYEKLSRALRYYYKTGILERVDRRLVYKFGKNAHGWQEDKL
# Outline: as §1
# ETV3 = biological target: T12, ETV3 (Homo sapiens, UniProt P41162-2 1-143); details: protein: recombinant; tags: N-terminal GST; dsDNA, one strand shown
# T12 sequence: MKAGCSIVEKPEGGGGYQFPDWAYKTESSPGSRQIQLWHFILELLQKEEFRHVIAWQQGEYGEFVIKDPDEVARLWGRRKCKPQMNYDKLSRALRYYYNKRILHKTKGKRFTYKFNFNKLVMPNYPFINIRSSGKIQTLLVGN
# Outline: as §1
# ETV6 = ETV6 (Homo sapiens, UniProt P41212 1-452); details: protein: recombinant; tags: N-terminal GST; dsDNA, one strand shown
# ETV6, sequence (P41212 whole entry): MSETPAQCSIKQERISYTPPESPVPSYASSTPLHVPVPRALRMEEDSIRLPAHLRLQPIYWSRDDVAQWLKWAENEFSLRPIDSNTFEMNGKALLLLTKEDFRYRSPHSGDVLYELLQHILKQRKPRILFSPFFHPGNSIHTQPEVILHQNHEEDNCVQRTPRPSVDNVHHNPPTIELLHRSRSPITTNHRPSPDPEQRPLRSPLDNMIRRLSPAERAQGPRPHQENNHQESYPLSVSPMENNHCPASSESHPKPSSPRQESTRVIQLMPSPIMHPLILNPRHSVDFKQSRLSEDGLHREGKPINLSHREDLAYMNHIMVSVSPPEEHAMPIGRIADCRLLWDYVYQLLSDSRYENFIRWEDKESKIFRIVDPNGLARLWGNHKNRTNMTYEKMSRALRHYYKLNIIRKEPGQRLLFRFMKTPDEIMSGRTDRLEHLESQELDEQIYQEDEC
# Outline: as §1
sequence,measurement,setting,value
TTGAGC,binding signal,FEV,"1 fold enrichment (6-mer frequency, TF over GST control)"
same,binding signal,ETV5,"1.03 fold enrichment (6-mer frequency, TF over GST control)"
same,binding signal,HSF1,"1.03 fold enrichment (6-mer frequency, TF over GST control)"
same,binding signal,SPIC,"1.18 fold enrichment (6-mer frequency, TF over GST control)"
same,binding signal,ELF4,"1.06 fold enrichment (6-mer frequency, TF over GST control)"
same,binding signal,ELK4,"1.04 fold enrichment (6-mer frequency, TF over GST control)"
same,binding signal,ETV2,"1.07 fold enrichment (6-mer frequency, TF over GST control)"
same,binding signal,ELF3,"1.13 fold enrichment (6-mer frequency, TF over GST control)"
same,binding signal,CRX,"1.28 fold enrichment (6-mer frequency, TF over GST control)"
same,binding signal,ETV1,"1.1 fold enrichment (6-mer frequency, TF over GST control)"
same,binding signal,ERF,"1.04 fold enrichment (6-mer frequency, TF over GST control)"
same,binding signal,ETV3L,"1.06 fold enrichment (6-mer frequency, TF over GST control)"
same,binding signal,ETS2,"1.03 fold enrichment (6-mer frequency, TF over GST control)"
same,binding signal,SPDEF,"1.02 fold enrichment (6-mer frequency, TF over GST control)"
same,binding signal,ETV7,"1.1 fold enrichment (6-mer frequency, TF over GST control)"
same,binding signal,ELF5,"1 fold enrichment (6-mer frequency, TF over GST control)"
same,binding signal,ETV3,"1 fold enrichment (6-mer frequency, TF over GST control)"
same,binding signal,ETV6,"1.08 fold enrichment (6-mer frequency, TF over GST control)"
